Bioassay records as filed in PubChem BioAssay.
Peg3 prom inh = inhibitors of Peg3 promoter | HeLa PEG-Prom luciferase reporter, luminescence, overnight | inhibition, % at 20 µM | actives 1.7% (n = 360,000) | AID 588405;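 active = inhibition of at least 50% at 20 µM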
HIF-2a inh = HIF-2a inhibition | 786-0 RCC cells HIF-2a reporter, luciferase luminescence, overnight | inhibition, % at 18.8 µM | actives 0.72% (n = 360,000) | AID 624352;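 active = inhibition of the luminescence signal of 40% or more relative to plate controls, in a single-dose primary screen at 18.75 µM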
Shn3 3UTR inh = reduces Shn3 3'UTR luciferase signal in osteoblasts. Clone20 osteoblast Shn3 3'UTR firefly luciferase, 24 h. inhibition, % at 12.5 µM. actives 0.52% (n = 360,000);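 active = mean inhibition of at least 75% with every replicate also reaching 75%; inconclusive = mean inhibition at least 75% but some replicate below; inactive = mean inhibition below 75%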;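 note: 0% = median of neutral control wells and 100% = pilot-screen positive control compound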
PAX8 reporter = PAX8 transcriptional activity inhibition; RMG-I TPO-luciferase reporter, SteadyGlo, 24 h; inhibition, % at 12.6 µM; actives 1.2% (n = 360,000);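 active = mean replicate inhibition at least 60% with every replicate also reaching 60%; inconclusive = only one of the two criteria is met; inactive = mean below 60% and not all replicates reaching 60%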;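 note: luciferase light reporting Pax8 driven TPO promoter activity; plate controls were median of neutral control wells for no effect and mitoxantrone controls for full effect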
EBV LMP1 NFkB = Epstein-Barr LMP1 NF-kappaB reporter inhibition. LMP1-induced NF-kappaB luciferase reporter cells, luminescence. inhibition, % at 12.5 µM. actives 0.69% (n = 350,000); in the data active = inhibition above about 41%; inconclusive = no clear call, values can overlap the other calls;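 note: 0% = neutral control wells and 100% = reference inhibitor control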
MITF TRPM1 inh = MITF TRPM1 promoter inhibition in SK-MEL-5 cells. SK-MEL-5 TRPM1 promoter luciferase, 24 h. inhibition, % at 12.5 µM. actives 0.83% (n = 330,000). AID 488899;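 active = mean inhibition across replicates of 60% or more, whatever share of single replicates reaches that level; inconclusive = some that reach 60%, reason not given; inactive = mean inhibition across replicates below 60%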
The depositor's hits bear a star; ? = inconclusive; nt = no result shown. In the library only some 2.8% were active in any assay of this set; here they are far more common.

SMILES	Peg3 prom inh	HIF-2a inh	Shn3 3UTR inh	PAX8 reporter	EBV LMP1 NFkB	MITF TRPM1 inh
COc1cc(NC(=S)NCCC(c2ccccc2)c2ccccc2)c(OC)cc1Cl	53*	16	2	19	-7	-11
N#C[C@H]1[C@@H](c2ccccc2-c2ccccc2F)[C@@H](CO)N1C(=O)C1CCOCC1	nt	nt	nt	4	nt	nt
CCc1ccc2c(c1)C1(NN=C(c3cccc4ccccc34)S1)C(=O)N2 (stereo not given)	51*	10	66	nt	36	51
Cc1ccccc1-n1sc2cc(F)ccc2c1=O	73*	-30	-16	-2	3	6
CCCCNc1c(-c2cccc(-c3ccc(OC)cc3)c2)nc2ccc(C)cn12	69*	-163	81	5	7	-3
O=C(NNC(=O)c1ccc2ccccc2c1)c1cccc(F)c1	-108	-81	-35	-46	7	-33
COc1ccc(NC(=O)Nc2ccc3c(c2)CC(=O)N([C@@H](C)CO)C[C@@H](C)[C@@H](CN(C)S(=O)(=O)c2cccs2)O3)cc1	nt	nt	nt	-4	nt	nt
O=[N+]([O-])c1cccc(/C=N/Nc2cc(N3CCOCC3)ncn2)c1	62*	-105	-90	-28	-58	-3
Brc1ccc(CN2CCN(Cc3c[nH]c4ccccc34)CC2)cc1	19	10	15	12	-3	2
C[C@@H]1CN([C@@H](C)CO)C(=O)Cc2cc(NC(=O)CCCCCC(=O)Nc3ccccc3N)ccc2O[C@@H]1CN(C)Cc1ccc(Cl)c(Cl)c1	nt	nt	nt	70*	nt	nt
O=C(NCCC1CCCCN1S(=O)(=O)c1ccc(Cl)cc1)C(=O)NCc1ccncc1 (stereo not given)	31	35	12	97*	8	25
Cc1ccccc1S(=O)(=O)N1CCCCN2[C@@H](CO)[C@@H](c3ccc(C#CCN(C)C)cc3)[C@@H]2C1	nt	nt	nt	1	nt	nt
O=C1c2cccnc2-c2ncccc21	-1	8	-20	nt	0	-6
CNC[C@H]1Oc2ccc(NS(=O)(=O)c3ccccc3)cc2CC(=O)N([C@@H](C)CO)C[C@H]1C	nt	nt	nt	-2	nt	nt
O=C(C[C@H]1CC[C@H]2[C@@H](COC[C@H](O)CN2Cc2ccncc2)O1)NCc1ccncc1	nt	nt	nt	-2	nt	nt
O=C1N[C@@H](Cc2c[nH]c3ccccc23)COC(=O)[C@H](Cc2ccc(F)cc2)C/C=C\C[C@H]1CC(=O)N(CCO)Cc1ccccc1	24	14	2	12	43*	-14
Cn1c(=O)c2c(nc(NCCc3ccccc3)n2Cc2ccc(F)cc2)n(C)c1=O	34	-1	56	42	0	10
Cc1sc2ncnc(NC3CCN(Cc4ccccc4)CC3)c2c1C	12	26	88*	23	-7	-1
COc1cccc2cc(-c3nnc(-c4ccccc4)o3)c(=O)oc12	-23	-80	16	-71	50*	4
N#C[C@@H]1[C@H](c2ccc(C#CC3CCCC3)cc2)[C@@H](CO)N1C(=O)Nc1ccc(F)cc1	nt	nt	nt	-3	nt	nt
CC1CCC(C(C)C)C(OC(=O)COC(=O)c2cccn2C)C1 (stereo not given)	10	6	-4	nt	5	1
COc1cc(CN2C[C@@H]3N[C@H](C2)C3c2ccc(-c3ccncc3)cc2)cc(OC)c1 (stereo not given in full)	nt	nt	nt	1	nt	nt
Cc1ccc(S(=O)(=O)CC(CN2CCOCC2)N2CCOCC2)cc1 (stereo not given)	6	9	-16	5	0	16
CCCCc1ccc(C2C3=C(CC(C)(C)CC3=O)NC3=C2C(=O)c2ccccc23)cc1 (stereo not given)	43	19	11	23	-16	17
COC(=O)C1=C(C)N(Cc2ccccc2)C(=NCc2ccc(OC)cc2)N[C@H]1c1cccc(F)c1	102*	-3	?	18	19	?
SMILES	Peg3 prom inh	HIF-2a inh	Shn3 3UTR inh	PAX8 reporter	EBV LMP1 NFkB	MITF TRPM1 inh
Cc1cccc(NS(=O)(=O)c2ccc(NC(=O)CN(c3cc([N+](=O)[O-])ccc3C)S(C)(=O)=O)cc2)c1	59*	31	65	52	-88	9
Cc1ccnc(NC(=O)CCC(=O)c2cccs2)c1	21	51*	40	?	59*	41
COc1ccc(/C=C/C(=O)OCCNC(=O)c2ccncc2)cc1OC	11	1	16	-8	2	5
O=C(NCCc1ccc(F)cc1)Nc1ccc([N+](=O)[O-])cc1	-56	-111	18	-30	-18	-15
O=C(C[C@@H]1C=C[C@@H](NC(=O)c2cnccn2)[C@H](CO)O1)NCc1ccccc1F	nt	nt	nt	5	nt	nt
CC(C)NC(=O)N(C)C[C@H]1Oc2ccc(NS(=O)(=O)c3ccc(Cl)cc3)cc2C(=O)N([C@@H](C)CO)C[C@H]1C	nt	nt	nt	2	nt	nt
CCCC(=O)Nc1ccc2c(c1)C(=O)N(C)C[C@H](OC)[C@@H](C)CN(CCC(F)(F)F)[C@H](C)CO2	nt	nt	nt	-10	nt	nt
CS(=O)(=O)Nc1ccccc1C(=O)NCC1(N2CCCCC2)CCCCC1	7	12	4	-9	47*	5
OC(c1ccccc1)C(O)C(c1ccccc1)N1CCCCC1 (stereo not given)	6	2	92*	-6	-8	-21
CCSc1nc2ccc(OC)cc2cc1C#N	-84	-100	-39	nt	78*	-69
COC(=O)c1[nH]c2ccc(C)cc2c1NC(=O)NC1CCCCC1	11	7	8	nt	73*	13
Cc1cccc(N(C(=O)C(F)(F)F)C(C(=O)NC2CCCCC2)c2cccs2)c1 (stereo not given)	9	-11	-7	nt	-3	-3
CCN(CC)S(=O)(=O)c1cccc(-n2c(O)c(C=Nc3ccccc3C(=O)O)c3ccccc3c2=O)c1	24	3	-18	28	58*	54
Cc1ccc(S(=O)(=O)Nc2ccc3c(c2)C(=O)N([C@H](C)CO)C[C@H](C)[C@@H](CN(C)Cc2ccc(Cl)c(Cl)c2)OCCCC[C@@H](C)O3)cc1	nt	nt	nt	20	nt	nt
C[C@@H]1CN([C@@H](C)CO)S(=O)(=O)c2ccc(-c3ccccc3)cc2O[C@H]1CN(C)S(=O)(=O)c1ccccc1F	nt	nt	nt	63*	nt	nt
C[C@@H](O)C#Cc1ccc2c(c1)O[C@H](CN(C)Cc1ccc(-c3ccccc3)cc1)[C@@H](C)CN([C@@H](C)CO)S2(=O)=O	nt	nt	nt	103*	nt	nt
CC[C@H](CO)Nc1nc(Nc2cccc(Cl)c2)c2ncn(C(C)C)c2n1	94*	-5	41	78*	-14	32
C[C@H](CO)N1C[C@H](C)[C@H](CN(C)S(=O)(=O)c2ccccc2)OCc2ccccc2-c2c(n(C)c3ccccc23)C1=O	4	-1	-6	3	-4	nt
C[C@H](CO)N1C[C@H](C)[C@H](CN(C)C(=O)Nc2ccc(C(F)(F)F)cc2)OCCCC[C@H](C)Oc2ccc(NS(=O)(=O)c3ccc(F)cc3)cc2C1=O	nt	nt	nt	72*	nt	nt
